Our source for the AC50 and outcome values is PubChem BioAssay (EPA / NIEHS).

Molecules are shown by their SMILES. Records with an inconclusive call do not appear. The source made the active and inactive calls. How the source made its calls: active means hit-call score of the fitted dose curve at least 0.9, where 1 is the maximum; inconclusive means response in the unintended direction; inactive means score below 0.9.

The test can be described thus: ACEA_ER_AUC_viability: ACEA Biosciences xCELLigence Real-Time Cell Analysis on Estrogen Receptor Agonism for Viability (AID 2283782).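 Further: hit means loss of impedance signal meaning reduced cell growth or viability.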 The procedure, abridged:
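Continuous-exposure impedance cell analysis uses T-47D cells in charcoal-stripped serum, eight 1:4 dilutions topping at 100 uM final, biological duplicate. Area under the growth curve at 80 h is fitted against DMSO baseline.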
On to `CCC(Cc1ccccc1)(C(=O)c1ccc(N2CCOCC2)cc1)N(C)C` (stereo unspecified), for which the AC50 is 88.7 µM (active).

Take `CC(C)=CCCC(C)C=O` (stereo unspecified): the AC50 was 11.9 µM (active).

For `CC(CC=O)CCCC(C)(C)O` (stereo unspecified), the compound was called inactive.

In the case of `COc1ccc2nc(N)sc2c1`, the compound was classed as inactive.

On to `C=CCOCC(O)CCl` (stereo unspecified), for which the call was inactive.

Consider `Cc1ccc(OC(=O)CC(C)C)cc1`, for which the AC50 is 73.8 µM (active).

For the compound `Nc1ccc(N)c(Cl)c1`, the AC50 is 67.8 µM (active).

Consider `COC(=O)c1sccc1S(N)(=O)=O`, for which the outcome was inactive.

Regarding `CCCNC(=O)NS(=O)(=O)c1ccc(Cl)cc1`, the outcome was inactive.

In the case of `FC(F)(F)C(=NOCC1OCCO1)c1ccc(Cl)cc1`, the AC50 is 74.9 µM (active).

Regarding `Cc1ccc([N+](=O)[O-])cc1S(=O)(=O)O`, the compound was classed as inactive.

For the compound `CC(C)=CCC/C(C)=C\C#N`, the result was inactive.

In the case of `CC(=O)CC(N)=O`, the call was inactive.

As to `CCO[Si](CCCN=C=O)(OCC)OCC`, the outcome was inactive.

Take `C[Si](C)(CCCN)O[Si](C)(C)CCCN`: the AC50 was 55.9 µM (active).

With `CC(C)CC(O)Cc1ccccc1` (stereo unspecified), the call was inactive.

Consider `Cc1cccc(C(=O)O)c1`, for which the compound was classed as inactive.

Take `Cc1cc(C)c(C)c(O)c1`: the compound was classed as inactive.

Take `CCCCCCCCC(=O)OCC`: the AC50 is 50 µM (active).

With `Cc1ccc(C(C)(C)C)cc1`, the compound was classed as inactive.

For `COC(=O)/C=C\C(=O)O`, the result was inactive.

For the compound `CCC(C)C=O` (stereo unspecified), the AC50 is 39.7 µM (active).

Take `C=C(C)C(=O)OCC(C)C`: the outcome was inactive.

Take `CCCOC(=O)CCCCC(=O)OCCC`: the AC50 was 50 µM (active).

Turning to `CC(C)c1ccc2c(C(C)C)cc(C(C)C)c(S(=O)(=O)O)c2c1`, the result was inactive.

Take `C=C(C)CCO`: the AC50 is 65.9 µM (active).

In the case of `CCCCCCCCCCC=CC#N`, the AC50 is 50 µM (active).

`NC(CO)(CO)CO`: the outcome was inactive.

Consider `CC(C)(C)C1CCCCC1=O` (stereo unspecified), for which the AC50 was 24.8 µM (active).

For `C/C=C\C/C=C/CCCCCCCCOC(C)=O`, the AC50 is 82.3 µM (active).

Consider `Nc1ncn([C@@H]2O[C@H](CO)[C@@H](O)[C@H]2O)c(=O)n1`, for which the AC50 was 3.22 µM (active).

Regarding `O=c1n(CCO)c(=O)n(CCO)c(=O)n1CCO`, the call was inactive.

Turning to `O=C1CCCC1`, the result was inactive.

As for `OCCCS`, the AC50 was 44.4 µM (active).

As to `OCCc1ccncc1`, the outcome was inactive.

In the case of `CN(C)c1ccc(N=Nc2ccccc2C(=O)O)cc1`, the AC50 is 11.8 µM (active).

As usually defined, the AC50 is the midpoint of the concentration-response curve, whichever way the signal moves.
